Assay outcomes deposited in PubChem BioAssay by SRMLSC.
PMK inhibit – inhibitors of Streptococcus pneumoniae phosphomevalonate kinase; 65,000 compounds, 0.49% hits; purified PMK, PK/LDH-coupled NADH absorbance 340 nm; AID 539; inhibition, % at 10 µM;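 active means top-ranked compounds by inhibition in the single 10 µM screen, taking a fixed number of the strongest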
NADH enzymes – inhibitors of enzymes used to reach an NAD/NADH endpoint | 65,000 compounds, 0.02% hits | IC50, µM (highest dose often 10 µM) | coupled PK/LDH NADH assays, four targets;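 active means single-dose screening hits from any of four coupled enzyme assays that gave an IC50 when retested across doses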;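 further: the DPM-DC format reads NADH fluorescence rather than 340 nm absorbance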
DPM-DC inhibit – S. pneumoniae DPM-DC inhibition | purified DPM-DC, PK/LDH coupled NADH fluorescence | calls only at 10 µM | 65,000 compounds, 0.49% hits;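 active means the 320 compounds with the highest percent inhibition in the single-dose primary screen, excluding strongly autofluorescent ones, cut at about 32% in these data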;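 further: kinetic rate of NADH fluorescence loss reporting ADP formed by the decarboxylase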
Abs 340nm – compound absorbs light at 340 nm; AID 708; fold change at 10 µM; 65,000 tested, under 10 active; compound absorbance at 340 nm, fold over control;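 active means at 10 µM dose, initial 340 nm absorbance at least 2 fold that of control wells; inactive means change under 2 fold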;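 further: initial absorbance extrapolated from kinetic A340 decline of NADH oxidation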
Spn MK inh – inhibitors of Streptococcus pneumoniae mevalonate kinase | purified MK, PK/LDH-coupled NADH absorbance 340 nm | inhibition, % at 10 µM | AID 555 | 65,000 compounds, 0.48% hits;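 active means ranked among the strongest by inhibition in the single 10 µM screen, a fixed top-ranked set picked for dose follow-up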
Autofluor 339 – intrinsic fluorescence of library compounds, ex339/em460 – biochemical, MLSMR library, data from DPM-DC assay, artefact control, profiling panel; AID 709; compound autofluorescence, ex339/em460 nm, NADH buffer; active compounds read high; 1 = no-compound wells, NADH background; 65,000 compounds, 5.5% hits; fluorescence fold increase at 10 µM;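 active means at 10 µM, mean starting fluorescence two-fold or more over control wells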;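 further: signal is the first read of a kinetic run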
Hits are given with their value; i = inactive; nt = no result shown; + = active, no number. Only some compounds are listed: those with a hit (about 6.5% of all), similar ones and a draw of the others.

SMILES | PMK inhibit | NADH enzymes | DPM-DC inhibit | Abs 340nm | Spn MK inh | Autofluor 339
CCC(C)(C)n1nnnc1C(c1cc2cc3c(cc2[nH]c1=O)OCO3)N1CCN(C)CC1 (configuration not stated) | i | i | nt | i | i | 3.78
COCCCNC(=O)C1CCN(S(=O)(=O)N(CC(C)C)CC(C)C)CC1 | i | i | i | i | i | i
COc1ccccc1N1CCN(C(=O)c2cnn3cccnc23)CC1 | i | i | i | i | i | i
Cc1nc2sc(C#N)c(N)c2c2c1CCCC2 | i | i | nt | i | i | 2.5
CCc1ccccc1NC(=O)CN1C(=O)C2CCCN2c2ncc(Cl)cc21 (configuration not stated) | i | i | i | i | i | i
COc1ccccc1-c1c(C)oc2cc(OC(=O)c3ccco3)ccc2c1=O | i | i | i | i | i | 2.1
COC(=O)c1ccc(Cn2nnc3c(sc4nc(N5CCOCC5)c5c(c43)CCCC5)c2=O)o1 | i | i | i | i | i | i
CCOC(=O)c1oc2cc(O)ccc2c(=O)c1-c1ccccc1OC | i | i | i | i | i | i
C=CCOc1cccc(C2C(C(=O)c3ccc(C)o3)=C(O)C(=O)N2c2nccs2)c1 (configuration not stated) | i | i | i | i | i | i
CC(C)(C)C(=O)NC(=C(Cl)Cl)P(=O)(O)O | i | i | i | i | i | i
Cc1ccc(O)c(C(=O)c2cc(C#N)c(=O)n(CC3CCCO3)c2)c1 (configuration not stated) | i | i | i | i | i | i
c1ccc(-c2cnc(-c3cccnc3)o2)cc1 | i | i | nt | i | i | 2.1
Cc1ccc(C2CC(=O)NC3=C2C(=O)CCC3)cc1Br (configuration not stated) | i | i | i | i | i | i
CC(C)OCCCNC(=O)CN1C(=O)CC(C)(C)S(=O)(=O)c2ccccc21 | i | i | i | i | 44.0 | i
CNc1oc(-c2ccco2)nc1C#N | i | i | nt | i | i | 3.95
COCCCNc1oc(-c2ccccc2OC)nc1C#N | i | i | nt | i | i | 3.9
COc1cccc2[nH]c3c(N4CCN(Cc5ccc6c(c5)OCO6)CC4)ncnc3c12 | i | i | nt | i | i | 3.9
CCOC(=O)c1nc2sc(C)c(C)c2c(=O)[nH]1 | i | i | nt | i | i | 3.7
CCOC(=O)c1sc(NC(=O)c2noc3c2CCCC3)c(C(=O)OCC)c1C | i | i | nt | i | i | 2.1
O=C(CN1CCOCC1)Nc1c2c(nc3ccccc13)N(Cc1ccccc1)CC2 | i | i | nt | i | i | 3.7
COc1cccc(OC)c1C(=O)N1CCN(Cc2ccccc2C(F)(F)F)CC1 | i | i | i | i | i | i
O=C(CCn1c(=O)c2ccccc2n(Cc2cc(=O)n3ccccc3n2)c1=O)NCc1ccco1 | i | i | i | i | i | 2.2
CC1(C)CC2(CC(C)(C)NC(=O)N2)NC(=O)N1 | i | i | i | i | i | i
COc1ccc(N2CCN(C3CC(=O)NC3=O)CC2)cc1 (configuration not stated) | i | i | i | i | i | i
c1ccc2sc(SN3CCOCC3)nc2c1 | i | i | i | i | i | i
SMILES | PMK inhibit | NADH enzymes | DPM-DC inhibit | Abs 340nm | Spn MK inh | Autofluor 339
Cc1cccc(-n2nc3c(c2NC(=O)c2ccco2)CSC3)c1C | 25 | i | i | i | i | i
Oc1cc2ccccc2cc1-c1n[nH]c(=S)o1 | i | i | i | i | i | 3
C=CCNc1oc(-c2ccc(OCC)cc2)nc1C#N | i | i | nt | i | i | 2.3
COCCCNC(=O)c1ccccc1NS(=O)(=O)c1ccc(C)cc1 | i | i | i | i | i | i
COc1cccc(NC(=O)CSc2nnc(-c3cccc(OC(C)C)c3)n2N)c1 | i | i | i | i | i | i
COc1ccccc1-c1nc(C#N)c(N2CCC(Cc3ccccc3)CC2)o1 | i | i | nt | i | i | 3.91
CC1(C)CC(=O)C2=C(C1)N(CCN1CCOCC1)C1=C(C(=O)CC(C)(C)C1)C2c1cccc(F)c1 | i | i | nt | i | i | 4.8
COc1ccc(-c2nn3c(-c4ccco4)nnc3s2)cc1OC | i | i | + | i | i | i
Nc1nc(N2CCOCC2)nc2ccccc12 | i | i | nt | i | i | 4
COC(=O)Cn1ncc2c(C)n(Cc3ccccc3)c(C)c2c1=O | i | i | i | i | i | i
Clc1c(-c2nnc3n2CCCCC3)sc2ccccc12 | i | i | i | i | i | i
O=C(NC1CCCC1)C1CC(=O)N(C2CCCCCCC2)C1 (configuration not stated) | i | i | i | i | i | i
